hcDAF12 agonist: H. contortus DAF-12 nuclear receptor activators, primary screen, cell-based, luminescence, HEK293, lit1-tk-luc reporter; HEK293 hcDAF-12 lit1-tk-luc reporter; 0% DMSO, 100% Δ7-dafachronic acid; activation, % at 6.8 µM; 1.4% of 370,000 active; AID 652067, 2013;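 active means activation above the mean of all tested compounds plus 3 SD, cut at about 5.5% in these data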;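 further: 100% = response to 3 µM Δ7-dafachronic acid high control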
hgDAF-12 ag: H. glycines DAF-12 receptor agonists, primary screen, cell-based, luminescence, HEK293, GAL4 fusion, UAS-luciferase. 1.8% of 370,000 active. HEK293 GAL4-hgDAF12 UAS-luciferase reporter, agonist luminescence; normalized to butyrate control. activation, % at 6.8 µM. Nuclear hormone receptor DAF-12 (Heterodera glycines), GAL4 fusion;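 active means activation above a cutoff set at the mean of all screened compounds plus 3 SD, cut at about 10% in these data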;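 further: 0% = DMSO wells and 100% = sodium butyrate wells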
DAX1 inh-1: DAX1 (NR0B1) inhibitors, primary screen, cell-based, HEK293, Gal4-DAX1, luciferase luminescence. 0.99% of 340,000 active. inhibition, % at 6.75 µM. AID 504766, 2011. HEK293 Gal4-DAX1 luciferase reporter;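 active means inhibition above the mean over all tested compounds plus 3 SD, cut at about 4.2% in these data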;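 further: 0% = DAX1-transfected cells with DMSO and 100% = empty-vector control cells with DMSO; inhibition shows as a rise in luminescence from relieved DAX1 repression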
Target sequence (P51843 207-470 limits assumed): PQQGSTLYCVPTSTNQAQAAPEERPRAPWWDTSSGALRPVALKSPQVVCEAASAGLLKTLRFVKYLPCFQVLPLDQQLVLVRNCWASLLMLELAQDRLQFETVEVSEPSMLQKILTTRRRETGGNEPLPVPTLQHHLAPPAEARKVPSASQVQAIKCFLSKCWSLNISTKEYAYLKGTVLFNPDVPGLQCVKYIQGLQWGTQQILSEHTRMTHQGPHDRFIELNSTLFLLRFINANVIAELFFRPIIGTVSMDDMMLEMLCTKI
DAX1 inh-2: DAX1 (NR0B1) inhibitors on StAR promoter, primary screen, cell-based, luminescence, SF-1 (NR5A1), full-length DAX-1; inhibition, % at 6.8 µM; HEK293T StAR-luciferase reporter, SF-1/DAX-1 repression relief; AID 652010, 2013; 1.1% of 370,000 active;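 active means inhibition above the mean over all tested compounds plus 3 SD, cut at about 3.6% in these data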;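 further: 0% = DAX-1 cells with DMSO and 100% = cells lacking DAX-1 with DMSO; higher inhibition means more luminescence from relief of DAX-1 repression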
ssDAF12 agonist: S. stercoralis DAF-12 nuclear receptor activators, primary screen, cell-based, luminescence, HEK293, GRIP1 co-expression, lit1-tk-luc | HEK293 ssDAF-12/GRIP1 lit1-tk-luc reporter; % of 3 µM dafachronic acid response | activation, % at 6.8 µM | 1% of 370,000 active | AID 652126, 2013 | Nuclear hormone receptor DAF-12 (Strongyloides stercoralis);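 active means activation above the mean over all tested compounds plus 3 SD, cut at about 0.9% in these data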;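 further: 0% = DMSO-only wells and 100% = 3 µM delta7-dafachronic acid wells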
LXRb hcDAF ctr: LXR agonists, Gal4 luciferase reporter, confirmation, counter-screen for hcDAF-12 agonist project, cell-based, luminescence, HEK293, H. contortus campaign; 3,400 tested, under 10 active; activation, % at 6.8 µM; shares compounds with hcDAF12 agonist; HEK293 Gal4-LXR tk-luc reporter, 24 h; normalized: DMSO 0%, positive control 100%; AID 743027, 2013;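 active means mean percent activation of the reporter above a cutoff set as the average over tested compounds plus their standard deviation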
Target sequence (P55055 whole entry, looked up, the tested form may be a part): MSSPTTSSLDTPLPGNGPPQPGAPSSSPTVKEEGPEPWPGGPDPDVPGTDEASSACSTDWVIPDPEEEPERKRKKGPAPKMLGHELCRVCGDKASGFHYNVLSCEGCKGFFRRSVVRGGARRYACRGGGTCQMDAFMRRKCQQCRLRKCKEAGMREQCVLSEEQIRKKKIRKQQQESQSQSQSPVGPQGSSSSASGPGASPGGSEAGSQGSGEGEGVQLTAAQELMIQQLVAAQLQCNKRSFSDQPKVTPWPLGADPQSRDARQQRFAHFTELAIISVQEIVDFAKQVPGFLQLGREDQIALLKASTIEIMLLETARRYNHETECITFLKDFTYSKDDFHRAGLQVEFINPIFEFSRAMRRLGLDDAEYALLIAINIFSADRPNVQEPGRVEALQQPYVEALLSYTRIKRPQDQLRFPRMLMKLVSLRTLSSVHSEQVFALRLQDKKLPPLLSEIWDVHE
hcDAF12 ag: H. contortus DAF-12 receptor agonists, confirmation, cell-based, luminescence, HEK293, lit1-tk-luc, triplicate; shares compounds with hcDAF12 agonist; HEK293 hcDAF-12 lit1-tk-luc reporter; % of Δ7-dafachronic acid response; 61% of 3,400 active; AID 743032, 2013; activation, % at 6.8 µM;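 active means mean activation across triplicate tests above the threshold derived from the earlier primary screen, cut at about 5.5% in these data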;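 further: 0% = DMSO only wells and 100% = 3 µM Δ7-dafachronic acid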
* = called active by the depositor; / = no result given. Rows were chosen to be rich in hits. Some 4.1% of all compounds tested hit in one or more screens of this group.

SMILES | hcDAF12 agonist | hgDAF-12 ag | DAX1 inh-1 | DAX1 inh-2 | ssDAF12 agonist | LXRb hcDAF ctr | hcDAF12 ag
COc1ccccc1C(=O)NC(=S)Nc1cccnc1Cl | 8.1* | 5.0 | -4.0 | 1.2 | 1.2* | 1.7 | 19.5*
COc1ccc(OC)c(/C=C2\Oc3cc(OCC(=O)N4CCC[C@H]4C(=O)O)ccc3C2=O)c1 | / | / | 3.5 | / | / | / | /
Cc1[nH]c2ccccc2c1/C=N/Nc1cccc(C(=O)O)c1 | 11.3* | 12.5* | -2.7 | 1.3 | 0.9* | 1.1 | 12.6*
Cc1cc(C)nc(NC(=O)CSc2nc3ccccc3s2)n1 | 7.7* | 9.9 | 0.9 | 3.0 | 2.1* | 1.0 | 9.3*
Cc1ccc(-c2ccc(C(=O)Nc3ccccc3)o2)c2ccccc12 | -1.6 | 2.6 | 0.0 | -0.4 | -1.5 | / | /
Oc1ccccc1C1NN=C(c2ccccc2)S1 (stereo unspecified) | 20.2* | 16.0* | 3.1 | 4.1* | 4.2* | 2.2 | 16.1*
COc1ccccc1N(CC(=O)NCCc1ccccc1)C(=O)CCC(=O)Nc1cc(C)ccn1 | -2.3 | -1.1 | -0.2 | -0.9 | -1.4 | / | /
CC(C)(C)NC(=O)C(c1ccc(-c2ccccc2)cc1)n1c(=O)c(-c2ccccc2)nc2ccccc21 (stereo unspecified) | -2.1 | -1.6 | / | -0.3 | -0.8 | / | /
CCNC(=S)N/N=C/c1c(C)nn(-c2cccc(Cl)c2)c1Cl | -0.2 | 0.8 | -1.4 | -0.3 | -1.3 | / | /
O=C(NC(=S)Nc1nc2c(s1)CSc1ccccc1-2)c1ccccc1 | 7.1* | 5.4 | 0.6 | -0.4 | 0.2 | -0.2 | 7.6*
Cc1ccc(Nc2nc(N)c3ccccc3n2)cc1Cl | 11.5* | 11.5* | 0.4 | 3.0 | 3.6* | 2.2 | 14.9*
O=C(O)Cn1cc(/C=N/Nc2ccc([N+](=O)[O-])cn2)c2ccccc21 | 7.9* | 6.8 | 5.4* | 0.3 | 1.4* | -0.1 | 4.2
Cc1cc(C)cc(NC(=O)OC2CC3CC2[C@H]2CCCCN2[C@H]3C)c1 (stereo partly specified) | -1.8 | 0.3 | / | 0.2 | -0.4 | / | /
CC(=O)c1sc(NC(=O)CCc2ccccc2)nc1C | 2.7 | 7.4 | 1.5 | 1.3 | -0.1 | / | /
Cn1nc(-c2ccccc2)c2nc3ccccc3nc21 | 6.8* | 2.5 | -0.2 | 0.1 | 0.6 | 0.3 | 6.1*
Cc1cc(C)nc(SCC(=O)OCC(=O)Nc2nc3ccccc3s2)n1 | 8.5* | 4.0 | -1.0 | 0.3 | -0.3 | 0.1 | 6.5*
Cc1ccc(C(=O)C[n+]2ccc3ccccc3c2)cc1 | 6.7* | 6.7 | 1.8 | 1.0 | 1.3* | 0.1 | 4.7
COC(=O)Cc1ccccc1NS(=O)(=O)c1ccc(C)cc1 | -1.5 | -2.2 | / | -0.4 | -1.1 | / | /
Nc1c(C(=O)Nc2ccc(Cl)c(C(=O)O)c2)sc2nc3c(cc12)CCCC3 | -0.9 | 1.2 | 0.0 | 0.2 | -1.0 | / | /
COC(=O)c1cc2c(c3c4cc(OC)ccc4n(S(=O)(=O)c4ccc(OC)cc4)c13)C(=O)N(Cc1ccccc1OC)C2 | -0.8 | 0.4 | / | -0.9 | -1.2 | / | /
Cc1ccc(-n2c(SCc3cccc(F)c3)nnc2-c2cccc(C)c2)cc1 | -1.4 | -0.8 | / | -1.1 | -1.5 | / | /
Cc1ccn2cc(CSc3ccccc3)nc2c1 | 6.6* | 11.8* | 1.8 | 2.5 | -0.2 | 0.9 | 4.7
CCCCCCCCN1C(=O)[C@@H](CC(=O)N2CCCCC2)C[C@@]2(C(=O)OC)C1=C[C@H](C(C)(C)C)O[C@@H]2C | -0.5 | -0.9 | / | 1.1 | -0.9 | / | /
O=C(NCC1CCCO1)c1cc2c(s1)CCC2 (stereo unspecified) | 7.7* | 4.2 | 3.5 | 2.4 | -1.9 | 0.3 | 2.2
CC(C)NC(=O)C1(C)CN(S(C)(=O)=O)CC(=O)N1CCOc1ccccc1 (stereo unspecified) | 1.2 | 0.2 | / | -0.5 | -1.5 | / | /
SMILES | hcDAF12 agonist | hgDAF-12 ag | DAX1 inh-1 | DAX1 inh-2 | ssDAF12 agonist | LXRb hcDAF ctr | hcDAF12 ag
Cc1ccc(C2c3[nH]c4ccccc4c3C[C@H]3C(=O)N(c4ccccc4C(=O)N4CCC[C@H]4C(=O)O)C(=O)N23)cc1 (stereo partly specified) | 7.6* | 4.3 | 1.7 | 0.6 | 0.0 | -0.3 | 3.2
O=C(Nc1cccc(C(F)(F)F)c1)Nc1ccc(N2CCCC2)c(S(=O)(=O)Nc2ccccc2Cl)c1 | -0.2 | 0.0 | -1.2 | -0.1 | -2.9 | / | /
CCN(CC)CCCNc1nc2ccccc2c2[nH]c3ccc(OC)cc3c12 | 14.2* | 6.8 | 3.8 | 0.5 | 3.6* | 2.0 | 16.3*
CC1CCCN(C(C(=O)Nc2ccc3c(c2)OCCO3)c2ccccc2)C1 (stereo unspecified) | -1.4 | -2.0 | -0.2 | 0.4 | -1.1 | / | /
Cc1csc(NC(=O)c2ccccc2[N+](=O)[O-])n1 | -0.7 | -1.6 | -0.8 | 0.5 | 0.8 | / | /
COc1ccc(NC(C)C(=O)Nc2cc(C(F)(F)F)ccc2N2CCOCC2)c(OC)c1 (stereo unspecified) | 14.1* | -1.2 | -1.6 | 1.4 | -1.8 | 0.1 | -0.8
N=c1scc(-c2ccccc2)n1/N=C/c1ccco1 | 6.8* | 11.1* | -0.2 | 2.0 | 1.4* | 0.6 | 4.4
COc1cc(O)c2c(=O)c(-c3ccc(O[C@@H]4O[C@H](CO)[C@@H](O)[C@H](O)[C@H]4O)cc3)coc2c1 | 7.2* | 12.1* | 1.9 | 1.5 | 0.9 | 1.6 | 5.5
NC(=O)C1CC(=O)N(c2ccc(OCc3ccccc3Cl)cc2)C1 (stereo unspecified) | 7.3* | 5.6 | -1.0 | 0.4 | 0.0 | -0.1 | 0.4
Cc1nn(-c2ccc(Cl)cc2)c(=O)c2ccccc12 | 7.2* | 9.4 | 1.7 | 2.7 | 1.1* | 0.6 | 9.9*
O=C(Nc1ccccc1Cl)c1cc2ccccc2o/c1=N\O | 11.3* | 12.8* | 4.7* | 1.6 | 2.1* | 1.5 | 12.9*
CCCC(=O)Nc1ccc(-c2cnc(-c3ccc(NC(=O)CCC)cc3)nc2)cc1 | 0.3 | 3.7 | 0.7 | -0.1 | -0.5 | / | /
COc1ccc(CCNC(=O)CCNC(=O)c2ccco2)cc1 | 6.8* | 2.0 | 0.4 | 0.4 | -0.6 | -0.4 | 0.1
CSc1ccc(CNC(=O)Cc2ccc(NC(=O)C3=C(C)OCCS3)cc2)cc1 | 7.1* | 7.7 | -0.5 | -1.9 | 0.2 | 0.9 | 6.5*
Cc1ccc2oc(C(=O)Nc3nnc(C)s3)c(C)c2c1 | 3.2 | 5.0 | 1.1 | 1.1 | -0.8 | / | /
Cc1ccc(-c2nnn3c2nc(NC(C)C)c2ccccc23)cc1 | 6.8* | 5.1 | 0.4 | 0.6 | 0.3 | -0.2 | 1.5
